The record followed here is PubChem BioAssay (Tox21).

Unmarked numbers belong to inactive results. Results filed as inconclusive are left out. Activity calls are given as the source filed them. Unless noted, calls come from the whole dose curve; as a rule, active = well fitted curve in the direction sought with a large enough effect in the repeat runs; inconclusive = weak or mixed curves; inactive = no such curve, though single readings can be large; an effect the other way counts as inactive or inconclusive.

The nature of assay [1]: qHTS assay to identify small molecule agonists of the estrogen receptor alpha (ER-alpha) signaling pathway in the presence of an antagonist - cell viability counter screen (AID 1259386).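 Note: series mostly up to about 92 µM; cells exposed to compounds for 22 h at 37 °C before the viability read; nearly all actives have a fitted effect of over 30% in size.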 The method in brief: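 Cytotoxicity was measured in parallel with the ERE-luciferase agonist screen, in the same wells. The cells were VM7Luc4E2, which endogenously express ER-alpha, and treatment was with compounds plus 10.0nM ICI-182,780 for 22hr.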

The target of assay [2] is Progesterone receptor (Homo sapiens) (UniProt P06401). The assay can be described thus: qHTS assay to identify small molecule agonists of the progesterone receptor (PR) signaling pathway (AID 1346784; calls by dose curve; note: nearly all actives have a fitted effect of over 30% in size). The essentials: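 Using charcoal-stripped serum (2%) to limit endogenous steroids, PR-UAS-bla HEK 293T cells received compounds for 16 hr at 37C after 6 hr plating; beta-lactamase FRET fluorescence was recorded following 2 hr substrate loading at room temperature.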
(In qHTS, concentration-response curves come from the screen itself.)

For assay [3] the target is unchanged. The assay can be described thus: qHTS assay to identify small molecule antagonists of the progesterone receptor (PR) signaling pathway (AID 1346795; active = well fitted inhibition curve with a large enough effect in the signal ratio in the repeat runs, not every such curve was filed as active; the % refers to the signal ratio). The essentials: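 Inhibition of R5020-induced (1 nM final) beta-lactamase reporter signal in PR-UAS-bla HEK293T cells was scored by FRET fluorescence after overnight (16 hr) compound treatment.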
Assay [4] in a line: qHTS assay to identify small molecule antagonists of the progesterone receptor (PR) signaling pathway - cell viability counter screen (AID 1346798). Note: series mostly up to about 92 µM; nearly all actives have a fitted effect of over 50% in size. The essentials: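 ATP content as viability readout: CellTiter-Glo luminescence, 30 min room temperature, in PR-UAS-bla HEK293T cells after 16 hr compound/R5020 treatment at 37C and 5% CO2.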
A short description of assay [5]: qHTS assay to identify small molecule agonists of the progesterone receptor (PR) signaling pathway - cell viability counter screen (AID 1346799; calls by dose curve; note: nearly all actives have a fitted effect of over 45% in size; note: potency is the fitted concentration of half-maximal effect). The essentials:
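Cytotoxicity in PR-bla HEK293T cells: 16 h compound, 37C; CellTiter-Glo added post-FRET read; luminescence after 30 min RT.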

Assay [6] can be described thus: qHTS assay to identify small molecule antagonists of the TGF-beta/Smad signaling pathway - cell viability counter screen (AID 1346824). Note: nearly all actives have a fitted effect of over 50% in size. The method in brief: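 Cytotoxicity counter-screen run in the same wells as the beta-lactamase Smad reporter read: CellTiter-Glo luminescence after 30 min at room temperature. HEK 293T SBE-bla cells had 5 hr compound exposure at 37 C with TGF-beta1 (0.25 ng/mL stock).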

The nature of assay [7]: qHTS assay to identify small molecule agonists of the TGF-beta/Smad signaling pathway - cell viability counter screen (AID 1346829). Note: top concentration of the series differs between compounds; nearly all actives have a fitted effect of over 45% in size. The essentials: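 Luminescence from CellTiter-Glo, read after a 30 min room-temperature incubation, gives cell viability of SBE-bla HEK 293T cells treated 5 hr with compounds at 37 C.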
The nature of assay [8]: qHTS assay to identify small molecule agonists of the TGF-beta/Smad signaling pathway (AID 1346859; active = well fitted activation curve with a large enough effect in the signal ratio in the repeat runs, not every such curve was filed as active; the % refers to the signal ratio; note: series mostly up to about 77 µM). The method in brief: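 Stable Smad binding element-beta-lactamase HEK 293T cells; 5 hr compound exposure at 37 C under 5% CO2; 2 hr room-temperature substrate step; fluorescence excited at 405 nm, collected at 460 nm and 530 nm.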
For assay [9], the target named is Thyrotropin-releasing hormone receptor (Homo sapiens) (UniProt P34981). The assay is described as follows: qHTS assay to identify small molecule antagonists of the thyrotropin-releasing hormone receptor (TRHR) signaling pathway (AID 1346877; active = well fitted inhibition curve with a large enough effect in the repeat runs, not every such curve was filed as active; note: series mostly up to about 51 µM). The essentials:
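Antagonism is measured as suppression of the calcium response to 1 nM TRH in TRHR-HEK293 cells that have been dye-loaded for 2 h at 37 °C after overnight plating. Each compound is tested at 15 concentrations in triplicate.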

For assay [10] the target is unchanged. The assay is described as follows: qHTS assay to identify small molecule agonists of the thyrotropin-releasing hormone receptor (TRHR) signaling pathway (AID 1346891; calls by dose curve;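 note: HEK293 cells expressing TRHR with calcium dye readout; series mostly up to about 58 µM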). The essentials:
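In 1536-format, 1500 TRHR-Hek293 cells per well grew 18 h, took up calcium dye for 2 h at 37 °C, received compound, and were read kinetically; 15-point titrations, triplicates.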

A short description of assay [11]: Human pregnane X receptor (PXR) small molecule agonists, qHTS cell viability counter screen (AID 1346977). Note: nearly all actives have a fitted effect of over 50% in size. Note: potency is the fitted concentration of half-maximal effect. The method in brief: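 Readout is CellTiter-Fluor fluorescence from PXR-Luc HepG2 cells. Plated cells rested 5hr, then were treated with compounds for 24hr at 37C and 5% CO2, with reagent present during the last hour.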
A short description of assay [12]: Caspase-3/7 induction in HepG2 cells by small molecules, qHTS assay (AID 1346978). Note: nearly all actives have a fitted effect of over 15% in size. The essentials: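 Caspase-3/7 induction was measured by Caspase-Glo 3/7 luminescence (30 min, room temperature) after a 17 hr compound exposure of wild-type HepG2 cells seeded at 2,000 per well and pre-incubated 5 hr.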
A short description of assay [13]: Caspase-3/7 induction in CHO-K1 cells by small molecules, qHTS cell viability counter screen (AID 1346979). Note: nearly all actives have a fitted effect of over 35% in size. The method in brief: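 To flag cytotoxic compounds, treated CHO-K1 wild-type cells were given CellTiter-Fluor at 16hr and read fluorescently after 1hr at 37C; the caspase-3/7 luminescence was measured in these same wells.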
Assay [14] in a line: Caspase-3/7 induction in CHO-K1 cells by small molecules, qHTS assay (AID 1346980). Note: nearly all actives have a fitted effect of over 15% in size. The essentials:
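Luminescent Caspase-Glo 3/7 read (30min, room temperature) quantified apoptosis induction. Cells were wild-type CHO-K1, treated with compound for 17hr at 37 C and 5% CO2.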

Assay [15] in a line: Caspase-3/7 induction in HepG2 cells by small molecules, qHTS cell viability counter screen (AID 1346981). Note: series mostly up to about 92 µM; nearly all actives have a fitted effect of over 30% in size. The method in brief: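 Cell viability is measured as a cytotoxicity counter screen alongside the Caspase-Glo 3/7 readout in identical wells. Wild-type HepG2 cells are treated with test compounds for 16 hr at 37 C before CellTiter-Fluor addition and a 1-hr incubation.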

In assay [16] the target is Nuclear receptor subfamily 1 group I member 2 (Homo sapiens) (UniProt O75469). The assay can be described thus: Human pregnane X receptor (PXR) small molecule agonists, qHTS assay (AID 1346982). Note: nearly all actives have a fitted effect of over 35% in size. Note: potency is the fitted concentration of half-maximal effect. The method in brief:
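Cells: HepG2 stably carrying PXR-Luc. Medium held 5% charcoal-stripped FBS. Compounds in DMSO added after 5 hr plating, incubated 24 hr, then luminescence quantified with ONE-Glo.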

For assay [17], the target named is Thyrotropin receptor (Homo sapiens) (UniProt P16473). The assay can be described thus: qHTS assay to identify small molecule antagonists of the thyroid stimulating hormone receptor (TSHR) signaling pathway (AID 1259385; calls by dose curve; note: nearly all actives have a fitted effect of over 20% in size; note: potency is the fitted concentration of half-maximal effect). The essentials:
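Antagonist mode: compound-treated TSHR-expressing HEK293 cells were stimulated with 1.5 ng/mL TSH (final) in presence of Ro20-1724 for 30 min at RT. HTRF cAMP detection after 1 h; each compound tested at 15 concentrations, triplicate.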

The target of assay [18] is Nuclear receptor subfamily 1 group I member 2 (Rattus norvegicus) (UniProt Q9R1A7). The assay is described as follows: Rat pregnane X receptor (rPXR) activation by small molecules, qHTS assay (AID 1346983). Note: nearly all actives have a fitted effect of over 20% in size. Particulars: rPXR luciferase reporter cells, One-Glo luminescence, 24 h; max activation: hits give high values. The method in brief: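 Luminescent readout (One-Glo luciferase, 30 min room temperature) followed 24 hr compound treatment at 37 C of rPXR cells plated 2,000 per well and preincubated 5hr; qHTS format with compounds delivered in DMSO.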

In assay [19] the target is Nuclear receptor subfamily 1 group I member 2 (Homo sapiens) (UniProt O75469). The assay can be described thus: CYP3A4 induction through human pregnane X receptor (PXR) by small molecules, qHTS assay (AID 1346984). Note: nearly all actives have a fitted effect of over 40% in size. The method in brief:
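Quantitative HTS in DPX-2 cells, i.e. HepG2 transfected with PXR response element and CYP3A4-promoter luciferase. Compounds in DMSO incubated 24hr at 37C; then P450-Glo CYP3A4 substrate, 3uM final, 3hr; One-Glo luminescence.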
% is set by controls: 0 for no effect and ±100 for the full control effect.

Chain of Nuclear receptor subfamily 1 group I member 2 (Homo sapiens) (O75469 whole entry, looked up): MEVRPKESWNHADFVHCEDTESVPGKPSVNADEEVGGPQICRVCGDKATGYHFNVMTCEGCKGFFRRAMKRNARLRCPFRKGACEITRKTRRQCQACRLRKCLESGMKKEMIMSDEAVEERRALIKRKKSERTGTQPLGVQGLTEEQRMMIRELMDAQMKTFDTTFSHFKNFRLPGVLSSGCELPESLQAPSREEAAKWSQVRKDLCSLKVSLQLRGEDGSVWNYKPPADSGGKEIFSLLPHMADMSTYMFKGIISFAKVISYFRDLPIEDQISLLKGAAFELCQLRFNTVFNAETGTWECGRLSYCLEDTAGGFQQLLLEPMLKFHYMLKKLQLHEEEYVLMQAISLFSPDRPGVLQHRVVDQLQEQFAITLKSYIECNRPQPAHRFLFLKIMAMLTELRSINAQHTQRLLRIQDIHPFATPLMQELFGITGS
Chain of Thyrotropin receptor (Homo sapiens) (P16473 whole entry, looked up): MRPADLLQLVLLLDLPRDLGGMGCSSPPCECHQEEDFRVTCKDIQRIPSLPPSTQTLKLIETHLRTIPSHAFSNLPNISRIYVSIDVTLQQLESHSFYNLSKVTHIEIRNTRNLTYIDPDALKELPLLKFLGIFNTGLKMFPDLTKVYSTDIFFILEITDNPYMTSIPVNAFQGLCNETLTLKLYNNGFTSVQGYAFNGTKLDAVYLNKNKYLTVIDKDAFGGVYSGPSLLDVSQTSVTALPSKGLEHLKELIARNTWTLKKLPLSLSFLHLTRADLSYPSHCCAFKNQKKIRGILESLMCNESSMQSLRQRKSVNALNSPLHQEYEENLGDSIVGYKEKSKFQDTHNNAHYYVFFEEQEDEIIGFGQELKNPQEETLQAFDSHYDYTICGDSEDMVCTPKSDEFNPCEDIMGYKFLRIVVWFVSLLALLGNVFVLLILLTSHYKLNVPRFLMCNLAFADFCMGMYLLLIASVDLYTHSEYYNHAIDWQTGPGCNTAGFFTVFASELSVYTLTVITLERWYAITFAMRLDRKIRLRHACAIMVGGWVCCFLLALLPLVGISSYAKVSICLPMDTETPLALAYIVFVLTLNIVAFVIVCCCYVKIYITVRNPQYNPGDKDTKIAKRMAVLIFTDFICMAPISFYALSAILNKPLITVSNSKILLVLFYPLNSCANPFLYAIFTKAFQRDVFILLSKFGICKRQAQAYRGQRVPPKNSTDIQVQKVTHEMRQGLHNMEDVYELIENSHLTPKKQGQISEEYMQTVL
Chain of Progesterone receptor (Homo sapiens) (P06401 whole entry, looked up): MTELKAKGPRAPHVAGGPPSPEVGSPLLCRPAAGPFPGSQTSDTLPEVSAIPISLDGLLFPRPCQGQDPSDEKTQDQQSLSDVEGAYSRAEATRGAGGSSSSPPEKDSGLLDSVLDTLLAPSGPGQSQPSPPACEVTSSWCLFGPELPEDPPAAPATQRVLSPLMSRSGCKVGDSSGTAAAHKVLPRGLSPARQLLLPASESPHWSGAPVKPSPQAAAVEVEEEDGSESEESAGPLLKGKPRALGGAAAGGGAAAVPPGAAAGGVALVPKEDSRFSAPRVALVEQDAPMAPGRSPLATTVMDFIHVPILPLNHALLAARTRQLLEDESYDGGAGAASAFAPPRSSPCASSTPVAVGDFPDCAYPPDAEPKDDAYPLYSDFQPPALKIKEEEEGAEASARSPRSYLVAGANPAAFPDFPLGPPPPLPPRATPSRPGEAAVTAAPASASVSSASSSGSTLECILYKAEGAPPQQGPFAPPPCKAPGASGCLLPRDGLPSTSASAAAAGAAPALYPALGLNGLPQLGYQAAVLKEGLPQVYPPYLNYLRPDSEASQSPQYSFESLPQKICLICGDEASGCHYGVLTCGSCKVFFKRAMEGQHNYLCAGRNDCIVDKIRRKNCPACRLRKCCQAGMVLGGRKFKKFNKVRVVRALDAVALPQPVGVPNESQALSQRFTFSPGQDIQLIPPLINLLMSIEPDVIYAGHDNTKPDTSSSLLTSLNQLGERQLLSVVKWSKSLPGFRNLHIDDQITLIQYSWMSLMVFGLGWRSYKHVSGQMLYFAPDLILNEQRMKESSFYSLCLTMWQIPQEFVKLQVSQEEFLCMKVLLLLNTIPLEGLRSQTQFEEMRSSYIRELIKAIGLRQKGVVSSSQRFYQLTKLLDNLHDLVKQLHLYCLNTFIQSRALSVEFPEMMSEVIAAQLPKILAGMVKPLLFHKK
Chain of Thyrotropin-releasing hormone receptor (Homo sapiens) (P34981 whole entry, looked up): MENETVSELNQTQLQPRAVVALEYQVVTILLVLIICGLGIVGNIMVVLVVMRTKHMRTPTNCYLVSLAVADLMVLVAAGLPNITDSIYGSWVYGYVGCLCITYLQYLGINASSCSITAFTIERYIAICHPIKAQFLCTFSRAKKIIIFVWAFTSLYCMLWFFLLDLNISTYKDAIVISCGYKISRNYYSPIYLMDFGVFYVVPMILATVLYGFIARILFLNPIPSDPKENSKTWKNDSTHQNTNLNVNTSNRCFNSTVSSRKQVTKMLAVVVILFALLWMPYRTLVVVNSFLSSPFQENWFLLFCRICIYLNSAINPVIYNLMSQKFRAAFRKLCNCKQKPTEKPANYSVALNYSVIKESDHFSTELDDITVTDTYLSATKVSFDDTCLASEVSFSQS
Chain of Nuclear receptor subfamily 1 group I member 2 (Rattus norvegicus) (Q9R1A7 whole entry, looked up): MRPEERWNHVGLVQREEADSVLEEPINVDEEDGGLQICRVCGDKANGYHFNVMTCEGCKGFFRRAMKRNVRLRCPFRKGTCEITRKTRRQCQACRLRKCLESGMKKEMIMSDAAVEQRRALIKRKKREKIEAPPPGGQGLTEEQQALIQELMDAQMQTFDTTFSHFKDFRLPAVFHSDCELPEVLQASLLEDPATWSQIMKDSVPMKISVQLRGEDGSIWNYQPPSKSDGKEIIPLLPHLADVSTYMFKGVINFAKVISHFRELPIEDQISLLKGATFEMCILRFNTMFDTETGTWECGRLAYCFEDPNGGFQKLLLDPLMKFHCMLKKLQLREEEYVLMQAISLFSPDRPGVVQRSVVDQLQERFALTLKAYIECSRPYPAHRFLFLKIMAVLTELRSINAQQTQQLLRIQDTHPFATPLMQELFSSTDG

`OCC(O)[C@@H](O)[C@H](O)[C@H](O)CO[C@H]1O[C@H](CO)[C@@H](O)[C@H](O)[C@H]1O` (stereo partly drawn): the outcome in [1], in assay [6], in [7], in [8], in assay [9] and in assay [10] was inactive. The result in assay [12], in [14] and in assay [15] was inactive. The Potency result in [2], in assay [3], in assay [4], in [5], in [11] and in [13] was “inactive” in each case. In addition, the Potency result in assay [16] was “inactive”.

`CCO[Si](CCCN=C=O)(OCC)OCC`: the outcome in assay [1], in assay [6], in assay [7], in assay [8], in assay [9] and in assay [10] was inactive. Moreover, the outcome in assay [12], in [14] and in assay [15] was inactive. The Potency entry in assay [2], in assay [3], in [4], in [5], in assay [11] and in assay [13] was “inactive” in each case. Besides, the Potency result in [16] is “inactive”.

For the compound `CO[Si](OC)(OC)OC`, the outcome in [1], in assay [6], in assay [7], in assay [8], in assay [9] and in assay [10] was inactive. Besides, the call in assay [12], in assay [14] and in [15] was inactive. The Potency entry in [2], in assay [3], in assay [4], in [5], in assay [11] and in assay [13] was “inactive” in each case. Further, the Potency result in assay [16] is “inactive”.

`CCCCOCC(C)OCC(C)O` (stereo not drawn): the outcome in assay [1], in assay [6], in assay [7], in assay [8], in assay [9] and in assay [10] was inactive. The call in assay [12], in [14] and in assay [15] was inactive. The Potency entry in assay [2], in [3], in [4], in [5], in assay [11] and in assay [13] was “inactive” each time. The Potency in assay [16] is 27.9 µM (active).

Turning to `C#CC(C)(O)CC(C)C` (stereo not drawn), the outcome in assay [1], in assay [6], in assay [7], in assay [8], in [9] and in [10] was inactive. Besides, the compound was classed as inactive in assay [12], in assay [14] and in [15]. Further, the Potency entry in [2], in assay [3], in assay [4], in assay [5], in [11] and in [13] was “inactive” each time. The Potency result in assay [16] was “inactive”.

Consider `c1cc(CN2CCCCC2)cc(OCCCNc2nc3ccccc3s2)c1`, for which the Potency in [17] was 29.8 µM (active); in assay [11], 23.7 µM (active); in assay [16], 5.31 µM (active). Further, the Potency result in assay [2], in assay [4] and in assay [19] was “inactive” in each case. Besides, the compound was classed as inactive in assay [6], in assay [7], in assay [8], in assay [12] and in assay [14]. Also, the max activation in [18] is 2.06%.

For the compound `C#CC(O)C(CC)CCCC` (stereo not drawn), the Potency result in assay [17], in [2], in [4], in [5], in [11] and in assay [13] was “inactive” in each case. Moreover, the outcome in assay [6], in [7], in [8], in [9], in [10] and in [12] was inactive. The result in [14] and in [15] was inactive.

With `CCCCCCOC(=O)c1ccccc1O`, the Potency entry in assay [17], in assay [11], in [13] and in assay [16] was “inactive” each time. In [5], the Potency was 30.6 µM (active). In addition, the compound was classed as inactive in assay [6], in assay [7], in assay [8], in assay [9], in assay [10] and in assay [12]. For the same compound, the outcome in assay [14] and in [15] was inactive.

Take `COc1cccc(OC)c1`: the outcome in assay [1], in assay [6], in assay [7], in assay [8], in assay [9] and in assay [10] was inactive. In addition, the call in assay [12], in [14] and in assay [15] was inactive. Also, the Potency entry in [2], in assay [3], in assay [4], in assay [5], in assay [11] and in assay [13] was “inactive” in each case. Also, the Potency result in assay [16] was “inactive”.

As for `CC(C)CCCCCCN`, the outcome in [1], in assay [6], in assay [7], in assay [8], in assay [9] and in assay [10] was inactive. Further, the result in assay [12], in assay [14] and in [15] was inactive. In addition, the Potency entry in assay [2], in assay [3], in assay [4], in assay [5], in assay [11] and in assay [13] was “inactive” throughout. In addition, the Potency entry in assay [16] is “inactive”.

`CC(C)(O)C(=O)c1ccc(OCCO)cc1`: the result in assay [1], in assay [6], in assay [7], in [8], in [9] and in assay [10] was inactive. In addition, the compound was classed as inactive in assay [12], in assay [14] and in assay [15]. Besides, the Potency result in assay [2], in [3], in assay [4], in [5], in assay [11] and in assay [13] was “inactive” throughout. The Potency entry in assay [16] is “inactive”.

Regarding `CNC(=O)c1c(I)c(NC(=O)CCCCC(=O)Nc2c(I)c(C(=O)O)c(I)c(C(=O)NC)c2I)c(I)c(C(=O)O)c1I`, the result in assay [1], in assay [6], in assay [7], in assay [8], in assay [9] and in assay [10] was inactive. Besides, the outcome in assay [12], in assay [14] and in assay [15] was inactive. The Potency result in assay [2], in assay [3], in assay [4], in assay [5], in assay [11] and in assay [13] was “inactive” each time. The Potency entry in assay [16] is “inactive”.
